Laboratory results as given in PubChem BioAssay (Tox21).
Results filed as inconclusive are left out. Activity calls are given as the source filed them. Unless noted, the call rests on the fitted dose curve; in most records, active means well fitted curve in the direction sought with a large enough effect in the repeat runs; inconclusive means weak or mixed curves; inactive means no such curve, though single readings can be large; an effect the other way counts as inactive or inconclusive.

Experiments:
[1] = target: Thyrotropin receptor (Homo sapiens) (UniProt P16473); experiment: qHTS assay to identify small molecule agonists of the thyroid stimulating hormone receptor (TSHR) signaling pathway (AID 1224843; calls by dose curve; further: nearly all actives have a fitted effect of over 45% in size)
Sequence of Thyrotropin receptor (Homo sapiens) (P16473 whole entry, looked up): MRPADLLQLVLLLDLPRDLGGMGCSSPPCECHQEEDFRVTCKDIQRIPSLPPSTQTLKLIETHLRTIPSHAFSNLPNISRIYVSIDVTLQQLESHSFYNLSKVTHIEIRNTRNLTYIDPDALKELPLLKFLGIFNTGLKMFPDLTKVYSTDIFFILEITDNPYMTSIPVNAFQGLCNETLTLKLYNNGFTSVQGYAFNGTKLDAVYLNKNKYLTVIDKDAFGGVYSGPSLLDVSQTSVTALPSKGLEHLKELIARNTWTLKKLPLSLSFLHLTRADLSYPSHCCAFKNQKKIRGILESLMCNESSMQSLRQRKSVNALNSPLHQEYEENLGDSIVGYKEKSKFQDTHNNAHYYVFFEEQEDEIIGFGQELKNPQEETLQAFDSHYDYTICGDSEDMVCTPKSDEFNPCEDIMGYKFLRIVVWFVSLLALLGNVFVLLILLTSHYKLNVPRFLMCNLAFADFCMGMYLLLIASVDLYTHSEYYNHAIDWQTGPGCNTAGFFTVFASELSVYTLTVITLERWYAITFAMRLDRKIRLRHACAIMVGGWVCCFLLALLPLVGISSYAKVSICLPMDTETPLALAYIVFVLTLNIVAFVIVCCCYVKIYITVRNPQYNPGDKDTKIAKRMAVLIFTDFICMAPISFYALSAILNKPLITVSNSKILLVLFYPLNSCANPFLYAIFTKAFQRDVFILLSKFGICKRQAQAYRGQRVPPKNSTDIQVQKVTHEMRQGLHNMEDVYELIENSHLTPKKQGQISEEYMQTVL
Method in brief: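 Compounds are titrated over 15 concentrations, in triplicate, onto TSHR-HEK293 cells seeded at 800/well. Plates sit 30 min at room temperature before cAMP-d2 and anti-cAMP cryptate are added; signal is read after a further hour.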

[2] = qHTS assay to identify small molecule agonists of the hypoxia (HIF-1) signaling pathway - cell viability counter screen (AID 1224844; calls by dose curve; further: nearly all actives have a fitted effect of over 50% in size)
Method in brief: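 Cytotoxicity measured by CellTiter-Glo ATP luminescence in the wells also read for beta-lactamase signal. Cells were HRE-bla ME-180 (2,000/well, 0.5% dialyzed FBS), exposed to compounds for 17 h at 37C.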

[3] = qHTS assay to identify small molecule agonists of H2AX (AID 1224845; active means well fitted activation curve with a large enough effect in the signal ratio in the repeat runs, not every such curve was filed as active; the % refers to the signal ratio)
Method in brief: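 Wild-type CHO-K1 cells plated overnight, then exposed 3 hr at 37C to compounds at 15 concentrations (0.76% DMSO). Lysed, then HTRF anti-pH2AX(S139)-cryptate/anti-H2AX-d2 detection after 24 hr at room temperature; emissions 665 and 620 nm.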

[4] = qHTS assay to identify small molecule agonists of the hypoxia (HIF-1) signaling pathway (AID 1224846; active means well fitted activation curve with a large enough effect in the signal ratio in the repeat runs, not every such curve was filed as active; the % refers to the signal ratio)
Method in brief: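 Compounds added to ME-180 cells carrying hypoxia-response-element beta-lactamase reporter (0.5% dialyzed FBS, 5 h preplating), 17 h at 37C; agonist activity detected by CCF4-AM B/G FRET read-out.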

[5] = qHTS assay to identify small molecule agonists of H2AX - cell viability counter screen (AID 1224847; calls by dose curve; further: top concentration of the series differs between compounds; nearly all actives have a fitted effect of over 30% in size)
Method in brief: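 CHO-K1 cells plated overnight at 37C, then exposed 3 h at 37C to compounds at 15 concentrations (0.76% DMSO final). Viability by CellTiter-Glo luminescence after 30 min at room temperature.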

[6] = qHTS assay to identify small molecule antagonists of the estrogen related receptor (ERR) signaling pathway from Tox21 library (AID 1224848); further: nearly all actives have a fitted effect of over 50% in size; further: potency means the concentration at half of the fitted maximal effect
Method in brief: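 First, 2,000 ERR cells per well were plated and held 6 h at 37 C/5% CO2. Next, compounds in DMSO were pinned in and left 18 h at 37 C. Finally, ONE-Glo was added and luminescence read after 30 min at room temperature.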

[7] = qHTS assay to identify small molecule agonists of the estrogen related receptor (ERR) signaling pathway from Tox21 library (AID 1224849; calls by dose curve; further: nearly all actives have a fitted effect of over 15% in size); details: ERR reporter cell line, ONE-Glo luciferase, 18 h; at 92.4 µM (top of the series) unless noted
Method in brief: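 Luminescent agonist read-out (One-Glo, 30-minute room-temperature incubation) following 18-hour compound treatment at 37 C of the ERR cell line, which had been plated 6 hours before dosing.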

[8] = qHTS RealTime-Glo MT Cell Viability Assay in HepG2 cells - 24 hour (AID 1224867); further: nearly all actives have a fitted effect of over 50% in size
Method in brief: (§1)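 HepG2 cells (600/well) were dispensed with RealTime-Glo reagents, incubated 5 h at 37 °C, then treated with compounds in DMSO for up to 40 h. Nonlytic NanoLuc luminescence reflecting viable cells was read at each stated time point.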

[9] = qHTS RealTime-Glo MT Cell Viability Assay in HEK293 cells - 32 hour (AID 1224868); further: top concentration of the series differs between compounds; nearly all actives have a fitted effect of over 50% in size
Method in brief: (§2)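 HEK293 cells seeded with NanoLuc/prosubstrate reagent, rested 5 h at 37 C, then dosed and kept at 37 C up to 40 h. Nonlytic real-time luminescence from viable cells read at 0, 8, 16, 24, 32 and 40 h.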

[10] = A CellTox Green Cytotoxicity Assay to monitor cytotoxicity in HEK293 cells - 0 hour (AID 1224869); further: nearly all actives have a fitted effect of over 50% in size
Method in brief: (§3)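 Fluorescence from a DNA-binding dye excluded by viable cells was measured repeatedly in the same HEK293 wells (600 cells/well) during continuous compound exposure at 37 C. Each assay gives one read point: 0, 8, 16, 24, 32 or 40 h.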

[11] = qHTS RealTime-Glo MT Cell Viability Assay in HepG2 cells - 40 hour (AID 1224870); further: nearly all actives have a fitted effect of over 50% in size
Method in brief: (§4)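 HepG2 cells mixed with RealTime-Glo MT reagents (NanoLuc plus cell-permeant prosubstrate) were seeded at 600 cells/well, incubated 5 h at 37 C/5% CO2, then pinned with compounds in DMSO; nonlytic luminescence tracked viability during 40 h treatment.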

[12] = A CellTox Green Cytotoxicity Assay to monitor cytotoxicity in HEK293 cells - 40 hour (AID 1224871); further: nearly all actives have a fitted effect of over 45% in size
Method in brief: as §3

[13] = qHTS RealTime-Glo MT Cell Viability Assay in HEK293 cells - 16 hour (AID 1224872)
Method in brief: as §2

[14] = qHTS RealTime-Glo MT Cell Viability Assay in HepG2 cells - 8 hour (AID 1224873); further: nearly all actives have a fitted effect of over 55% in size; further: potency means the concentration at half of the fitted maximal effect
Method in brief: as §4

[15] = qHTS RealTime-Glo MT Cell Viability Assay in HEK293 cells - 40 hour (AID 1224874); details: RealTime-Glo luminescence; max response: hits give low values; further: nearly all actives have a fitted effect of over 50% in size
Method in brief: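 Luminescence, which tracks viable cell number through reduction of the prosubstrate to a NanoLuc substrate, was read over continuous 37 C culture. Cells (600/well) were premixed with reagent and rested 5 h before 23 nL of compound in DMSO was pinned.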

[16] = A CellTox Green Cytotoxicity Assay to monitor cytotoxicity in HEK293 cells - 24 hour (AID 1224875); further: nearly all actives have a fitted effect of over 45% in size
Method in brief: as §3

[17] = A CellTox Green Cytotoxicity Assay to monitor cytotoxicity in HepG2 cells - 16 hour (AID 1224876); further: nearly all actives have a fitted effect of over 45% in size
Method in brief: (§5)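 Real-time cytotoxicity: fluorescence of a cell-impermeant cyanine dye binding DNA of dead HepG2 cells, measured repeatedly (0–40 h) during compound exposure at 37 C. Cells seeded 600/well with reagent, dosed after 5 h.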

[18] = qHTS RealTime-Glo MT Cell Viability Assay in HepG2 cells - 32 hour (AID 1224877); further: nearly all actives have a fitted effect of over 55% in size
Method in brief: as §1

[19] = A CellTox Green Cytotoxicity Assay to monitor cytotoxicity in HepG2 cells - 24 hour (AID 1224878); further: nearly all actives have a fitted effect of over 45% in size
Method in brief: as §5

[20] = A CellTox Green Cytotoxicity Assay to monitor cytotoxicity in HepG2 cells - 40 hour (AID 1224879); further: nearly all actives have a fitted effect of over 40% in size
Method in brief: as §5
On the % scale 0 is the no-effect control and ±100 the full control effect.

OC1(c2ccccc2)CCNCC1
inactive: Potency [1] | Potency [2] | Potency [3] | outcome [4] | Potency [5] | Potency [6] | activity change, positive = activation [7] 5.89% [at 42.5 µM] | Potency [8] | Potency [9] | Potency [10] | Potency [11] | Potency [12] | Potency [13] | Potency [14] | max response [15] 5.53% | Potency [16] | Potency [17] | Potency [18] | Potency [19] | Potency [20]

NCCNCCO
inactive: Potency [1] | Potency [2] | Potency [3] | outcome [4] | Potency [5] | Potency [6] | activity change, positive = activation [7] 0.838% | Potency [8] | Potency [9] | Potency [10] | Potency [11] | Potency [12] | Potency [13] | Potency [14] | max response [15] 20.2% | Potency [16] | Potency [17] | Potency [18] | Potency [19] | Potency [20]

CCCCCC[C@@H](O)C/C=C\CCCCCCCC(=O)O
inactive: Potency [1] | Potency [2] | Potency [3] | outcome [4] | Potency [5] | Potency [6] | activity change, positive = activation [7] -0.13% | Potency [8] | Potency [9] | Potency [10] | Potency [11] | Potency [12] | Potency [13] | Potency [14] | max response [15] 13.2% | Potency [16] | Potency [17] | Potency [18] | Potency [19] | Potency [20]

CCOC(=O)/C=C/C(=O)OCC
inactive: Potency [1] | Potency [2] | Potency [3] | outcome [4] | Potency [5] | Potency [6] | activity change, positive = activation [7] 6.14% | Potency [8] | Potency [9] | Potency [10] | Potency [12] | Potency [13] | Potency [14] | max response [15] 11.5% | Potency [16] | Potency [17] | Potency [18] | Potency [19] | Potency [20]

CCCCCC#CC(=O)OC
inactive: Potency [1] | Potency [2] | Potency [3] | outcome [4] | Potency [5] | Potency [6] | Potency [8] | Potency [10] | Potency [11] | Potency [13] | Potency [16] | Potency [17] | Potency [18] | Potency [19] | Potency [20]

CC(C)Nc1cccnc1N1CCN(C(=O)c2cc3cc(NS(C)(=O)=O)ccc3[nH]2)CC1
inactive: Potency [1] | Potency [2] | Potency [3] | outcome [4] | Potency [5] | activity change, positive = activation [7] -20.7% [at 42.5 µM] | Potency [8] | Potency [9] | Potency [10] | Potency [11] | Potency [12] | Potency [14] | max response [15] -29% | Potency [16] | Potency [17] | Potency [18] | Potency [19] | Potency [20]

CCOC(=O)C1=C(C)NC(C)=C(C(=O)OC)C1c1cccc(Cl)c1Cl (stereo unspecified)
inactive: Potency [1] | Potency [2] | Potency [3] | outcome [4] | Potency [5] | activity change, positive = activation [7] -28.7% [at 42.5 µM] | Potency [10] | Potency [12] | Potency [16] | Potency [17] | Potency [19] | Potency [20]
active: Potency [14] 19 µM

CC(CN(C)C)C(C)(O)Cc1ccc(Cl)cc1 (stereo unspecified)
inactive: Potency [1] | Potency [2] | Potency [3] | outcome [4] | Potency [5] | Potency [6] | activity change, positive = activation [7] 9.4% [at 42.5 µM] | Potency [8] | Potency [9] | Potency [10] | Potency [11] | Potency [12] | Potency [13] | Potency [14] | max response [15] -0.684% | Potency [16] | Potency [19] | Potency [20]

CC(CO)CO
inactive: Potency [1] | Potency [2] | Potency [3] | outcome [4] | Potency [5] | Potency [6] | activity change, positive = activation [7] 0.194% | Potency [8] | Potency [9] | Potency [10] | Potency [11] | Potency [12] | Potency [13] | Potency [14] | max response [15] 3.5% | Potency [16] | Potency [17] | Potency [18] | Potency [19] | Potency [20]

N#CCc1ccc(Cl)cc1Cl
inactive: Potency [1] | Potency [2] | Potency [3] | outcome [4] | Potency [5] | Potency [6] | activity change, positive = activation [7] 0.109% | Potency [8] | Potency [9] | Potency [10] | Potency [11] | Potency [12] | Potency [14] | max response [15] -14.5% | Potency [16] | Potency [17] | Potency [18] | Potency [19] | Potency [20]

CC(=O)OCC(=O)NCCCOc1cccc(CN2CCCCC2)c1
inactive: Potency [1] | Potency [2] | Potency [3] | outcome [4] | Potency [5] | activity change, positive = activation [7] 4.2% [at 42.5 µM] | Potency [8] | Potency [9] | Potency [10] | Potency [11] | Potency [12] | Potency [13] | Potency [14] | max response [15] 1.71% | Potency [16] | Potency [17] | Potency [18] | Potency [19] | Potency [20]

NC1[C@H]2CN(c3nc4c(cc3F)c(=O)c(C(=O)O)cn4-c3ccc(F)cc3F)C[C@@H]12 (stereo partly specified)
inactive: Potency [1] | Potency [2] | Potency [3] | outcome [4] | Potency [5] | Potency [8] | Potency [9] | Potency [10] | Potency [11] | Potency [14] | max response [15] -27.4% | Potency [17] | Potency [18] | Potency [19] | Potency [20]
active: activity change, positive = activation [7] 59.2% [at 42.5 µM]

CCC(C)COC(C)=O (stereo unspecified)
inactive: Potency [1] | Potency [2] | Potency [3] | outcome [4] | Potency [5] | Potency [6] | activity change, positive = activation [7] 1.45% | Potency [8] | Potency [9] | Potency [10] | Potency [11] | Potency [12] | Potency [13] | Potency [14] | max response [15] 12% | Potency [16] | Potency [17] | Potency [18] | Potency [19] | Potency [20]

O=C=Nc1ccc(Cl)c(Cl)c1
active: Potency [6] 26.9 µM
inactive: Potency [1] | Potency [2] | Potency [3] | outcome [4] | Potency [5] | activity change, positive = activation [7] -41% | Potency [8] | Potency [9] | Potency [10] | Potency [12] | Potency [13] | Potency [14] | max response [15] -3.97% | Potency [16] | Potency [17] | Potency [18] | Potency [19] | Potency [20]
